The text below walks through data of PubChem BioAssay AID463173 (ICCB-Longwood Screening Facility, Harvard Medical School, 2010).

Among all 52,000 compounds or so, about 4,300 (8.3%) were called active. Only a selection was taken, and actives are over-represented in it overall. A number with no mark means an inactive call. Cut-off read from the data, not from the text of the source: active = survival mostly below about 52% (no sharp cut-off); inactive = mostly above about 56%.

The assay concerns DeltatarO mutant. In words: growth inhibition of S. aureus wild type versus tarO mutant, primary screen, teichoic acid synthesis inhibitors, RN4220, OD600 (AID 463173). The settings on record: OD600, 18 h, active compounds read low, screened at 18.75 µg/mL (by protocol).
For the compound `Cc1cc2nc(-c3cccc(NC(=O)COc4ccc(Cl)c(C)c4)c3)oc2cc1C`, the survival was 64%. `Cc1ccc(-n2ncc3c(NCCC4=CCCCC4)ncnc32)cc1C`: the survival was 119%. As to `CC(C)NC(=O)Cn1ncn2c(cc3cc(F)ccc32)c1=O`, the survival was 82%. The figure for `COc1ccc(Cl)cc1C1CC(=O)Nc2cc3c(cc21)OCCO3` (centres undefined) is 102%; for `CCOC(=O)c1ccc(N2C(=O)c3n[nH]c(-c4ccco4)c3C2c2cccc(F)c2)cc1` (centres undefined) it is 12% (active). With `Cc1ccc(C)c(N(C)C(=O)Cc2c(C(=O)O)[nH]c3ccc(Cl)cc23)c1` the figure was 40% (active); with `CCOc1ccc(C(=O)NCCSc2c(C)[nH]c3ccccc23)cc1OCC`, 56%.

Regarding `CCC1C=CCC2C(=O)N(CC(=O)NCCC3=CCCCC3)C(=O)C12` (centres undefined), the survival was 73%. As for `CCOC(=O)CC(NC(=O)Cn1nnc(-c2ccccc2F)n1)c1ccccc1Cl` (centres undefined), the survival was 77%. For `CCOC(=O)C1(C)C=C(Nc2ccc(C)cc2)C(=O)N1c1ccccc1` (centres undefined), the survival is 50%. With `CC(=O)Nc1ccc(NC(=O)C(NS(=O)(=O)c2ccc(Br)s2)c2ccccc2)cc1` (centres undefined) the figure was 93%; with `CCOc1ccc(NC(=O)CC2C(=O)OCCN2CC)cc1` (centres undefined), 56%; with `CCOC(=O)c1c(NC(=O)CCCOc2ccc(C(C)(C)C)cc2)sc2c1CCCC2`, 14% (active). Regarding `CNC(=O)C1CCC(Cn2c(=O)c3sccc3n(Cc3ccc(F)cc3)c2=O)CC1` (centres undefined), the survival is 79%. With `O=C(Cn1c(=O)nc(-c2ccccc2F)c2cc(Cl)ccc21)Nc1ccccc1C(F)(F)F` the figure was 96%; with `CC1=C(C(=O)N(C)C)C(c2ccccc2Cl)NC(=O)N1` (centres undefined), 76%; with `c1ccc(CSc2nc3ncccc3[nH]2)cc1`, 93%. On to `CNC(=O)COc1ccc(NC(=O)c2ccc(-c3nn(C)c(=O)c4ccccc34)cc2)cc1`, for which the survival is 75%. With `COc1cccc(N2CCN(C(=O)c3cnc4c(-c5ccccc5)c(C)nn4c3C)CC2)c1` the figure was 87%; with `COc1cccc(CNC(=O)C2CCCN(S(=O)(=O)c3ccc4c(ccn4C)c3)C2)c1` (centres undefined), 124%; with `CCN(CC)C(=O)CSc1nc2c(c(=O)n(C)c(=O)n2C)n1Cc1ccccc1`, 76%. Take `CCOc1ccccc1NC(=O)c1c(NC(=O)Cc2ccccc2)sc2c1CCCC2`: the survival is 81%.

For the compound `Cc1nn(C(C)(C)C)c(OC(=O)C(C)(C)C)c1Sc1ccccc1`, the survival was -10% (active). The figure for `O=C(NCCc1ccccc1)C1CCN(Cc2cc3ccccc3n2Cc2ccccc2)CC1` is 79%; for `Cc1ccc(CNC(=O)c2nn(-c3ccc(Cl)cc3)nc2CO)cc1` it is 94%. Consider `CC(=O)c1cccc(Nc2ncnc3c2cnn3C)c1`, for which the survival was 67%. The figure for `CCOC(=O)COc1ccc(/C=C(\C#N)c2nc3ccc(C)cc3[nH]2)cc1OC` is 43% (active); for `Oc1ccc(CNc2ccccc2Cl)c2cccnc12` it is 115%. For `CCOc1ccc(CCNC(=O)Cn2ccc3cc(S(=O)(=O)N4CCCCCC4)ccc32)cc1`, the survival is 126%. Regarding `CC(C)c1ccc(Nc2c(-c3ccco3)nc3ccccn23)cc1`, the survival is 42%.

In the case of `COc1ccccc1Nc1c2c(nc3ccc(NC(=O)c4cccc(OC)c4OC)cc13)CCCC2`, the survival is 46% (active). With `CCOC(=O)c1ccc(CN(Cc2ccc(F)cc2)S(=O)(=O)c2ccc(F)c(C(=O)Nc3ccc(Cl)cc3F)c2)cc1` the figure was 79%.

`O=S(=O)(c1cc(Br)c(Br)s1)N1CCN(c2ccccc2)CC1`: the survival was 72%.

Regarding `COc1ccccc1NC(=O)CN1C(=O)CCSc2ccccc21`, the survival was 89%. Consider `CCOc1ccc(NC(=O)C(=O)NCC(c2cccnc2)N2CCc3ccccc32)cc1` (centres undefined), for which the survival was 44%.

Take `COc1ccc(-c2noc(CC(=O)N(C)c3cccc(C)c3)n2)cc1`: the survival was 68%. With `CCCCn1c(SCC(=O)Nc2ccc(OCC)cc2)nc2ccsc2c1=O` the figure was 130%; with `COc1ccccc1NC(=O)Cn1c(SCC(=O)N(C)c2ccccc2)nc2ccccc21`, 119%; with `Cn1nnnc1SCCCNCc1ccc(-c2cccc(Cl)c2)o1`, 97%. `CN1C(=O)C(=C(C#N)C#N)c2cc(Br)ccc21`: the survival was 98%. The figure for `CCOC(=O)c1c(NC(=O)Cn2nnc3ccccc32)sc2c1CCC(C)C2` (centres undefined) is 64%; for `N#CC1=C(N)NC(SCC(=O)Nc2ccc(Br)cc2)=C(C#N)C12CCCCC2` it is 12% (active); for `Cc1cccc(C)c1OCc1nc2c3cnn(-c4ccccc4Br)c3ncn2n1` it is 69%. The figure for `O=S(=O)(Nc1ccccn1)c1cccs1` is 83%. Regarding `CCC1CCCCN1C1CC(=O)N(c2ccc(NC(C)=O)cc2)C1=O` (centres undefined), the survival is 96%. On to `CCCCOC(=O)c1ccc(NC(=O)Cn2nnc3sc4c(c3c2=O)CCCC4)cc1`, for which the survival is 67%. With `COC(=O)CC1Oc2ccc(Cl)cc2-n2cc(-c3ccc(C)cc3)nc21` (centres undefined) the figure was 80%; with `CCOC(=O)c1ccc(NC(=O)c2nc(SC(C)C)ncc2Cl)cc1`, 107%; with `CCCCN1C(=O)c2[nH]nc(-c3ccccc3O)c2C1c1ccc(OCc2ccccc2)c(OC)c1` (centres undefined), 35% (active). Take `COc1ccc(OC)c(CNC(=O)c2cc(=O)[nH]c3ccc(S(=O)(=O)N4CCCCC4C)cc23)c1` (centres undefined): the survival is 6% (active). The figure for `O=C(Nc1ccc(S(=O)(=O)N2CCC(c3nc4ccccc4s3)CC2)cc1)c1ccc(F)cc1` is 63%; for `CCCCN(CC)CCCNC(=O)c1cn(CC)c2ccc(S(=O)(=O)N3CCOCC3)cc2c1=O` it is 89%. Take `COc1ccc(Cn2ccn(Cc3cccc(C)c3)c(=O)c2=O)cc1`: the survival is 109%. With `CCOC(=O)c1c(C)sc(-c2c(-c3ccc4c(c3)OCCO4)[nH]c3c2c(=O)[nH]c(=O)n3C)c1O`, the survival is 106%. Turning to `O=C(Cn1c(=O)nc(-c2ccccc2)c2ccccc21)NCCc1ccc(Cl)cc1`, the survival is 70%. Regarding `CCOc1ccc(-c2cn3c(n2)sc2cc(C(=O)NCCCc4ccccc4)ccc23)cc1`, the survival is 72%. For the compound `Cc1ccc(Nc2nc(N)nc(CSc3nccn3C)n2)cc1`, the survival was 93%. With `COc1ccc(CNC(=O)c2cc(-c3ccc(OC)cc3)on2)cc1`, the survival is 210%. In the case of `CCOc1ccc(NC(=O)c2ccc(F)c(S(=O)(=O)N(Cc3ccc(C(=O)OC)cc3)Cc3ccc(OC)c(OC)c3)c2)cc1`, the survival was 47% (active).

Regarding `CC(C)(C)c1ccc(C(=O)NC2CCSC2=O)cc1` (centres undefined), the survival is 92%. Turning to `C=C(C)c1cccc(C(C)(C)NC(=O)N2CCCC2)c1`, the survival is 111%. Consider `CCCNC(=O)c1ccc(Cn2c(SCC(=O)NC(C)C)nc3ccccc3c2=O)cc1`, for which the survival is 102%. The figure for `COc1cccc(Cc2nc3ccccc3nc2SCC(=O)NCCc2ccccc2)c1` is 87%; for `CCOc1cc(-c2ccc(OC(=O)c3ccc(Cl)cc3)c(OC)c2)cc(=O)c2c(C)oc(C)c12` it is 80%; for `Cc1ccc(C(=O)CC2(O)C(=O)N(CCc3ccccc3)c3ccc(Br)cc32)cc1` (centres undefined) it is 39%. With `Cc1cccc(C(=O)Nc2cccc(OCc3cc(=O)n4cccc(C)c4n3)c2)c1` the figure was 92%; with `CCc1nnc(NC(=O)c2nc(SCc3ccccc3C)ncc2Cl)s1`, 96%. With `COc1ccc(Cl)cc1NC(=O)CCn1c(=O)oc2ccccc21` the figure was 40% (active); with `Cc1cc(C)cc(OCCOCCn2c(-c3ccc(Cl)cc3)nc3ccccc3c2=O)c1`, 43% (active).

For the compound `Cc1ccc(NC(=O)C(=O)NCC2(c3ccccc3)CCCC2)cc1Cl`, the survival is 97%. Turning to `CCc1ccc(Nc2nc3ccccc3c3nnc(C)n23)cc1`, the survival was 92%. With `Cc1nn(-c2ccccc2)c2c1N(CC(=O)N1CCN(c3ccc(F)cc3)CC1)C(=O)CS2` the figure was 81%. For the compound `Cc1ccc(/C=C/c2onc(C)c2S(=O)(=O)N2CCC(C(=O)N3CCN(c4cccc(C)c4)C(C)C3)CC2)cc1` (centres undefined), the survival is 67%. The figure for `CCCOc1ccc(-c2nonc2NC(=O)c2oc3ccc(C)cc3c2C)cc1OCCC` is 49%; for `Cc1ccc(C#N)c(SCC(=O)O)n1` it is 91%; for `CCCc1cc(=O)[nH]c(Nc2ccc(C(=O)O)cc2)n1` it is 62%. The figure for `COc1ccc(OC)c(-c2cc(C(=O)NC(C)c3ccccc3)no2)c1` (centres undefined) is -14% (active); for `COC(=O)c1ccccc1NC(=O)C1=C(C)C(=O)OC12CCC(C)CC2` (centres undefined) it is -23% (active). The figure for `CCOC(=O)COc1ccc(C)cc1C(=O)c1ccn2nc(-c3ccc(F)cc3)cc2n1` is 69%.

As for `Cc1ccnc(NC(c2cccc(O)c2)c2ccc3ccc(C)nc3c2O)c1` (centres undefined), the survival was 68%. The figure for `O=C(CSc1ncc2c(n1)-c1ccccc1N(Cc1ccc(F)cc1)S2(=O)=O)NCCc1ccccc1` is 94%; for `COc1ccc(NC(=O)c2ccco2)cc1NC(=O)COc1cc(C)cc(C)c1` it is 121%; for `Cc1cccn2c(=O)cc(COc3cccc(NC(=O)c4ccccc4F)c3)nc12` it is -5% (active). On to `Cc1ccc(-n2c(C)nc3c(cnn3-c3ccccc3C)c2=O)cc1F`, for which the survival is 120%.
